The structures appear in SMILES notation. The source made the active and inactive calls. The calls were made as follows: active = hit-call score of the fitted dose curve at least 0.9, where 1 is the maximum; inactive = score below 0.9.

The target of the assay is Beta-2 adrenergic receptor (Homo sapiens) (UniProt P07550). In words: ERF_FR_GPCR_hADRB2: Eurofins (ERF) G Protein-Coupled Receptor (GPCR) Radioligand Binding LeadHunter Assay for human Adrenoceptor Receptor beta2 Antagonism, conducted at France lab site. The protocol: ERF_FR_GPCR_hADRB2 is a biochemical, single-readout assay that uses extracted gene-proteins in a cell-free assay. Measurements were taken 2 hour after chemical dosing in a 96-well plate. See beta2 Human Adrenoceptor GPCR Binding (Antagonist Radioligand) Assay, Cerep.ERF_FR_GPCR_hADRB2 is an assay component calculated from the ERF_FR_GPCR_hADRB2 assay. It is designed to measure radioligand binding using a type of binding reporter as detected by scintillation counting with radiometry technology.Data from the assay component ERF_FR_GPCR_hADRB2 was analyzed at the assay endpoint, ERF_FR_GPCR_hADRB2, in the positive analysis fitting direction relative to DMSO as the negative control and baseline of activity. Using a type of binding reporter, loss-of-signal activity can be used to understand changes in binding as they relate to gene ADRB2. To generalize the intended target to other relatable targets, this assay endpoint is annotated to the gpcr intended target family, where the subfamily is adrenoceptor.
Sequence of Beta-2 adrenergic receptor (Homo sapiens) (P07550 whole entry, looked up): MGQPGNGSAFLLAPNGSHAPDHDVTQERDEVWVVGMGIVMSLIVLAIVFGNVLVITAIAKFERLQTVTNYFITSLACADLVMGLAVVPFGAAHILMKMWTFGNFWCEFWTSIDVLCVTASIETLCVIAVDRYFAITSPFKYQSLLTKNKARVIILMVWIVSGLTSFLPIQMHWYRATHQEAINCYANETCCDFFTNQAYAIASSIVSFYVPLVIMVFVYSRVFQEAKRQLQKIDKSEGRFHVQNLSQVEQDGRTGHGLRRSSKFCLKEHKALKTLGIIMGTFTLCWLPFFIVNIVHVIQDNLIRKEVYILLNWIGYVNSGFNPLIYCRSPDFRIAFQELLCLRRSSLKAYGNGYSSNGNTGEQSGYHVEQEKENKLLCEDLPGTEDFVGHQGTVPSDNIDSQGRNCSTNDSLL
Human cells are incubated for 60 minutes in room temprature, using [3H](-)CGP 12177 ligand at 0.3 Kd (nM) with ICI 118551 control inhibitor.Test Sample Requirements: Minimum for 1) Screen: 60 ul of 10 mM stock -OR- 1 mg (pre-weighed) for […] uM final testing. 2) Dose Response: 90 ul of 10 mM stock -OR- 1 mg (pre-weighed) for a top concentration at 10 uM.
For the molecule `O=C(/C=C/c1ccc(O)cc1)CC(=O)/C=C/c1ccc(O)cc1`, the AC50 was 3.68 µM (active).

Consider `COc1cc(CCC(=O)CC(=O)CCc2ccc(O)c(OC)c2)ccc1O`, for which the call was inactive.

For the origin of these results see PubChem BioAssay AID2284125 (EPA ToxCast).
